According to PubChem BioAssay (NCATS):
Inconclusive results are not listed. Unmarked numbers belong to inactive results. Active and inactive are the calls of the source. The call rests on the fitted dose curve; in most records, active means well fitted curve in the direction sought with a large enough effect; inconclusive means small, poorly fitted or top-dose-only effect, or another doubt; inactive means no such curve, though single readings can be large; an effect the other way counts as inactive or inconclusive.

system: not listed separately; assay: Primary qHTS for inhibitors of La Crosse Virus (LACV) - induced cell death in SH-SY5Y cells (AID 1508616); settings: SH-SY5Y LACV cytopathicity rescue, ATP luminescence, 6 d; series mostly up to 4.29 µM; activity change: at the top concentration; further: potency means the concentration at half of the fitted maximal effect;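 on activity change: top concentration of the series differs between compounds; 0% = infected DMSO wells and 100% = uninfected DMSO wells; higher means more rescue of cells from virus-induced death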
Summary of the method: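 Luminescent ATP readout (ATPLite 1step, 5 min room temperature) measured rescue from LACV-induced death after 6 days of infection at 0.01 MOI; normalized to infected DMSO wells and uninfected DMSO wells.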

Compound | activity change | Potency
O=C(N[C@H](CO)[C@H](O)c1ccc([N+](=O)[O-])cc1)C(Cl)Cl | 22.3% [at 8.54 µM] | 
CC(C)(C)NC(=O)[C@H]1CC[C@H]2[C@@H]3CC[C@H]4NC(=O)C=C[C@]4(C)[C@H]3CC[C@]12C | 17.2% | 
CCn1cc(C(=O)O)c(=O)c2cc(F)c(N3CCNCC3)cc21 | 3.96% | 
CNS(=O)(=O)Cc1ccc2[nH]cc(CCN(C)C)c2c1 | 14.4% | 
CCCOc1ccc(C(=O)OCCN(CC)CC)cc1N | -4.1% | 
CCCCc1oc2ccc(NS(C)(=O)=O)cc2c1C(=O)c1ccc(OCCCN(CCCC)CCCC)cc1 | 65.8% | 
CNC(=O)c1cc(Oc2ccc(NC(=O)Nc3ccc(Cl)c(C(F)(F)F)c3)cc2)ccn1 | 35.1% | 
CCN[C@H]1C[C@H](C)S(=O)(=O)c2sc(S(N)(=O)=O)cc21 | -0.403% | 
CC(N)C12CC3CC(CC(C3)C1)C2 (centres undefined) | -14.7% | 
COCCCOc1cc(C[C@@H](C[C@H](N)[C@@H](O)C[C@H](C(=O)NCC(C)(C)C(N)=O)C(C)C)C(C)C)ccc1OC | 29.2% | 
CCN(C)C(=O)Oc1cccc([C@H](C)N(C)C)c1 | 52.2% | 
NC(=O)N1c2ccccc2CC(=O)c2ccccc21 | 2.49% | 
N[C@@H](C(=O)N[C@@H]1C(=O)N2C(C(=O)O)=C(Cl)CS[C@H]12)c1ccccc1 | -11.4% [at 0.858 µM] | 
O=C(O)c1ccc(-n2nc(-c3ccccc3O)nc2-c2ccccc2O)cc1 | -5.15% | 
CC(C)C1CCC(C(=O)N[C@H](Cc2ccccc2)C(=O)O)CC1 (some centres undefined) | 58.6% | 
CC(=O)Oc1ccccc1C(=O)Nc1ncc([N+](=O)[O-])s1 | 8.63% | 
CN(CCOc1ccc(CC2SC(=O)NC2=O)cc1)c1ccccn1 (centres undefined) | 14.6% | 
COC(=O)Nc1nc2ccc(Sc3ccccc3)cc2[nH]1 |  | 199 nM (active)
Cn1c(=O)c2c(ncn2CC(O)CO)n(C)c1=O (centres undefined) | -1.99% | 

Compound | activity change | Potency
CC(C(=O)O)c1ccc2c(c1)CC(=O)c1ccccc1S2 (centres undefined) | 8.57% | 
CN1CCN(c2c(F)cc3c(=O)c(C(=O)O)cn4c3c2OCN4C)CC1 | 3.33% [at 1.78 µM] | 
COc1cc(NCc2ccc3nc(N)nc(N)c3c2C)cc(OC)c1OC | 12.4% | 
CCC(C)(C)c1ccc(CC(C)CN2C[C@@H](C)O[C@@H](C)C2)cc1 (some centres undefined) | 8.24% | 
C#CCN[C@@H]1CCc2ccccc21 | 24.4% | 
CC[C@H](C)C(=O)O[C@H]1C[C@@H](C)C=C2C=C[C@H](C)[C@H](CC[C@@H]3C[C@@H](O)CC(=O)O3)[C@H]21 | -0.651% | 
NNC(=O)c1ccncc1 | 7.01% | 
COc1ccc(-c2ccc3cc(C(=O)O)ccc3c2)cc1C12CC3CC(CC(C3)C1)C2 | 8.32% | 
NC1(c2ccc(-c3nc4ccn5c(=O)[nH]nc5c4cc3-c3ccccc3)cc2)CCC1 | -0.0517% | 
O=C(O)CSCC(=O)NC1CCSC1=O (centres undefined) | -6.46% | 
CC1=CC(=O)c2ccccc2C1=O | 15.2% | 
C[C@@H]1CN(c2c(F)c(N)c3c(=O)c(C(=O)O)cn(C4CC4)c3c2F)C[C@H](C)N1 | -5.27% [at 1.78 µM] | 
C1CCC(C(CC2CCCCN2)C2CCCCC2)CC1 (centres undefined) | 10.2% | 
O=S(=O)(O)CCS | 8.53% | 
CCCCOc1ccc(CC(=O)NO)cc1 | -22.2% | 
Nc1nc(=S)c2[nH]cnc2[nH]1 | -8.8% | 
CCOCC(O)COc1ccc(NC(=O)CC[S+](C)C)cc1 (centres undefined) | 10.3% | 
CN(C)CCc1c[nH]c2ccc(CS(=O)(=O)N3CCCC3)cc12 | -3.93% | 

target: Calcium and integrin-binding protein 1 (Homo sapiens) (UniProt Q99828); assay: Primary qHTS for Identification of Calcium Integrin Binding Protein 1 (CIB1) Competitor (AID 1508620); settings: CIB1-GST / FITC-alphaIIb peptide fluorescence polarization; series mostly up to 57.7 µM; activity change, negative = inhibition: at the top concentration;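 further: GST tagged CIB1 binding a fluorescein labelled alphaIIb integrin peptide tracer; top concentration of the series differs between compounds; on the % scale 0 is the no-effect control and ±100 the full control effect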
Sequence (Q99828 whole entry, looked up): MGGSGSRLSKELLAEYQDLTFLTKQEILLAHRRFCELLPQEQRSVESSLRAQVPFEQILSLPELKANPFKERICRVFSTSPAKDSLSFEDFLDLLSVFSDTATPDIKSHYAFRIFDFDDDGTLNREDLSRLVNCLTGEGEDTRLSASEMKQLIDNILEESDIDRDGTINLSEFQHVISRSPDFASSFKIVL
Summary of the method: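 CIB1-GST (1 uM final) and compound incubated 15 min at room temperature before adding FITC-alphaIIb peptide tracer (100 nM final). Competition for binding read by fluorescence polarization (ex 480, em 540) after another 15 min at room temperature.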

Compound | outcome | activity change, negative = inhibition [%]
O=C(N[C@H](CO)[C@H](O)c1ccc([N+](=O)[O-])cc1)C(Cl)Cl | inactive | 
CC(C)(C)NC(=O)[C@H]1CC[C@H]2[C@@H]3CC[C@H]4NC(=O)C=C[C@]4(C)[C@H]3CC[C@]12C | inactive | 
CCn1cc(C(=O)O)c(=O)c2cc(F)c(N3CCNCC3)cc21 | inactive | 
CNS(=O)(=O)Cc1ccc2[nH]cc(CCN(C)C)c2c1 | inactive | 
CCCOc1ccc(C(=O)OCCN(CC)CC)cc1N | inactive | 
CCCCc1oc2ccc(NS(C)(=O)=O)cc2c1C(=O)c1ccc(OCCCN(CCCC)CCCC)cc1 | inactive | 
CNC(=O)c1cc(Oc2ccc(NC(=O)Nc3ccc(Cl)c(C(F)(F)F)c3)cc2)ccn1 | inactive | 
CCN[C@H]1C[C@H](C)S(=O)(=O)c2sc(S(N)(=O)=O)cc21 | inactive | 
CC(N)C12CC3CC(CC(C3)C1)C2 (centres undefined) | inactive | 
COCCCOc1cc(C[C@@H](C[C@H](N)[C@@H](O)C[C@H](C(=O)NCC(C)(C)C(N)=O)C(C)C)C(C)C)ccc1OC | inactive | 
CCN(C)C(=O)Oc1cccc([C@H](C)N(C)C)c1 | inactive | 
NC(=O)N1c2ccccc2CC(=O)c2ccccc21 | inactive | 
N[C@@H](C(=O)N[C@@H]1C(=O)N2C(C(=O)O)=C(Cl)CS[C@H]12)c1ccccc1 | inactive | 
O=C(O)c1ccc(-n2nc(-c3ccccc3O)nc2-c2ccccc2O)cc1 | inactive | 
CC(C)C1CCC(C(=O)N[C@H](Cc2ccccc2)C(=O)O)CC1 (some centres undefined) | inactive | 
CC(=O)Oc1ccccc1C(=O)Nc1ncc([N+](=O)[O-])s1 | inactive | 
CN(CCOc1ccc(CC2SC(=O)NC2=O)cc1)c1ccccn1 (centres undefined) | inactive | 
COC(=O)Nc1nc2ccc(Sc3ccccc3)cc2[nH]1 | inactive | 
Cn1c(=O)c2c(ncn2CC(O)CO)n(C)c1=O (centres undefined) | inactive | 

Compound | outcome | activity change, negative = inhibition [%]
CC(C(=O)O)c1ccc2c(c1)CC(=O)c1ccccc1S2 (centres undefined) | inactive | 
CN1CCN(c2c(F)cc3c(=O)c(C(=O)O)cn4c3c2OCN4C)CC1 | inactive | 
COc1cc(NCc2ccc3nc(N)nc(N)c3c2C)cc(OC)c1OC | inactive | 
CCC(C)(C)c1ccc(CC(C)CN2C[C@@H](C)O[C@@H](C)C2)cc1 (some centres undefined) | inactive | 
C#CCN[C@@H]1CCc2ccccc21 | inactive | 
CC[C@H](C)C(=O)O[C@H]1C[C@@H](C)C=C2C=C[C@H](C)[C@H](CC[C@@H]3C[C@@H](O)CC(=O)O3)[C@H]21 | inactive | 
NNC(=O)c1ccncc1 | inactive | 
COc1ccc(-c2ccc3cc(C(=O)O)ccc3c2)cc1C12CC3CC(CC(C3)C1)C2 | inactive | 
NC1(c2ccc(-c3nc4ccn5c(=O)[nH]nc5c4cc3-c3ccccc3)cc2)CCC1 | inactive | 
O=C(O)CSCC(=O)NC1CCSC1=O (centres undefined) | inactive | 
CC1=CC(=O)c2ccccc2C1=O | inactive | 
C[C@@H]1CN(c2c(F)c(N)c3c(=O)c(C(=O)O)cn(C4CC4)c3c2F)C[C@H](C)N1 | inactive | 
C1CCC(C(CC2CCCCN2)C2CCCCC2)CC1 (centres undefined) | inactive | 
O=S(=O)(O)CCS | inactive | 
CCCCOc1ccc(CC(=O)NO)cc1 | inactive | 
Nc1nc(=S)c2[nH]cnc2[nH]1 |  | 1.9
CCOCC(O)COc1ccc(NC(=O)CC[S+](C)C)cc1 (centres undefined) | inactive | 
CN(C)CCc1c[nH]c2ccc(CS(=O)(=O)N3CCCC3)cc12 | inactive | 
